Compound activity: PubChem, Johns Hopkins Ion Channel Center
An excerpt weighted towards active compounds, which were near 1.6% of everything screened.
KCNQ2 pot: potentiators of rat KCNQ2 potassium channel; Potassium voltage-gated channel subfamily KQT member 2 (Rattus norvegicus), O88943; CHO-K1 KCNQ2, FluxOR thallium flux fluorescence; active compounds read high; B-score at 10 µM; hit rate 0.54% among 310,000;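 active = fluorescence ratio B-score at least 3 SD of library B-scores, with initial fluorescence B-score within 3 of them, cut at about 5.3 in these data; same plate scores as AID 2156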;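 also: B-score of peak minus minimum over baseline fluorescence ratio after K+ and Tl+ stimulus; positive B-score means potentiation of KCNQ2 with more thallium influx and brighter signal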
Target sequence (O88943 whole entry, looked up): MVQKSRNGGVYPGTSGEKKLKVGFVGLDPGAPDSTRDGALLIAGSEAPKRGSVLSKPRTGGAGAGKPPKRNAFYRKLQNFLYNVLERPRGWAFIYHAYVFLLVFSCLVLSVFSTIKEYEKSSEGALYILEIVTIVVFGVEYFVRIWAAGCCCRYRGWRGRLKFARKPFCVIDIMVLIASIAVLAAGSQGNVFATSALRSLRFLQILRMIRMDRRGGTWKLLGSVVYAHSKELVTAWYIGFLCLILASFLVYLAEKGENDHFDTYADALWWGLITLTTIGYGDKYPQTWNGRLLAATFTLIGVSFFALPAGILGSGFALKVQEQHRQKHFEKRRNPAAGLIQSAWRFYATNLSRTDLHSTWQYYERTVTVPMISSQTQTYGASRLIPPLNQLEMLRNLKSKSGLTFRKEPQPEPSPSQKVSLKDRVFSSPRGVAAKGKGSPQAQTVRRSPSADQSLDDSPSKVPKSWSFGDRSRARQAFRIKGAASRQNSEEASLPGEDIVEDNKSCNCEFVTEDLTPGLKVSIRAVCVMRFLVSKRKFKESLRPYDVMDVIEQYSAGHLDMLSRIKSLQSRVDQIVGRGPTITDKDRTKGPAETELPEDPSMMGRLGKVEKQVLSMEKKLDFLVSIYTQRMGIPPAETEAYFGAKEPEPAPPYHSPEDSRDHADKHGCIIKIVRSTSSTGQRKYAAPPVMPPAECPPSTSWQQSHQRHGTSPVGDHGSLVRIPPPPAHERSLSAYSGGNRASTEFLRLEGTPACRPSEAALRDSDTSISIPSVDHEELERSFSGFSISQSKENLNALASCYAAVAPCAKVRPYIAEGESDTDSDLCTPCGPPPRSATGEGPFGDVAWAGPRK
KCNQ2 block: rat KCNQ2 potassium channel inhibitors, primary screen, cell-based, CHO-K1, FluxOR thallium flux, B-score; hit rate 1.1% among 310,000; 20 min; active compounds read low; Potassium voltage-gated channel subfamily KQT member 2 (Rattus norvegicus), O88943; B-score at 10 µM; AID 2156, 2009;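 active = fluorescence ratio B-score at most minus 3 library SDs, with starting brightness B-score within 2 library SDs, cut at about -5.5 in these data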
Kir21 conf inh: mouse Kir2.1 channel blockers, retest, confirmation, cell-based, FluxOR thallium flux, duplicate; Tl flux remaining, % of negative control (active compounds read low), % at 10 µM; Kir2.1-expressing cells, FluxOR thallium flux fluorescence; active compounds read low; AID 2032, 2009; shares compounds with KCNQ2 pot; hit rate 41% among 2,300;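 active = Primary-screen hit whose thallium flux fell at least 3 control SD below untreated wells in both duplicates, with normal baseline fluorescence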
HEK293 Tl flux: parental HEK293 activity in Kir2.1 inhibitor counter-screen | AID 2105 | parental HEK293 cells, FluxOR thallium flux fluorescence; 0% = unstimulated blank wells | hit rate 19% among 2,300 | FluxOR signal as % of negative control (100 = no effect), % at 10 µM | shares compounds with KCNQ2 pot;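 active = dye signal at least 3 control SD above or below untreated wells in both duplicates, raw fluorescence within 3, either direction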;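 also: percent is based on the flux ratio of peak minus minimum fluorescence over baseline F0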
CHO-K1 ctr: nonspecific thallium flux increase in parental CHO-K1, confirmation, counter-screen for KCNQ2 potentiator project, cell-based, FluxOR thallium flux, duplicate. shares compounds with KCNQ2 pot. parental CHO-K1 cells, FluxOR thallium flux fluorescence; zero = vehicle mean+3SD, 100% = vehicle-minus-blank window. activity increase over 3SD of controls, % at 10 µM. hit rate 43% among 1,200. AID 2282, 2010;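 active = signal rise of at least 3 SD above the untreated control mean, in both duplicate wells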;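 also: counter screen of KCNQ2 potentiator hits so any rise reflects channel-independent effects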
KCNQ1 pot spec: human KCNQ1 channel potentiation off-target, confirmation, selectivity assay for KCNQ2 potentiator project, cell-based, CHO, FluxOR thallium flux; hit rate 28% among 1,200; CHO KCNQ1 stable, FluxOR thallium flux fluorescence; beyond 3SD, as % of vehicle-control signal; activation over 3SD threshold, % at 10 µM; shares compounds with KCNQ2 pot; AID 2283, 2010;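 active = fluorescence ratio rise of at least 3 SD of vehicle wells above their mean, in both replicate wells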
KCNQ2 pot confirm: rat KCNQ2 channel potentiators, confirmation, cell-based, CHO, FluxOR thallium flux, duplicate; shares compounds with KCNQ2 pot; CHO-KCNQ2 cells, FluxOR thallium flux fluorescence; potentiation, less the hit threshold, % at 10 µM; hit rate 68% among 1,200; AID 2287, 2010;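 active = fluorescence ratio rising 3 SD or more over the vehicle control mean in both replicates, plus primary screen hit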;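 also: peak minus minimum thallium fluorescence divided by baseline after K/Tl stimulus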
Kir2-1 sel: mouse Kir2.1 channel activation off-target, confirmation, selectivity assay for KCNQ2 potentiator project, cell-based, HEK293, FluxOR thallium flux; shares compounds with KCNQ2 pot; HEK293 Kir2.1, FluxOR thallium flux fluorescence; activity over 3SD threshold, % at 10 µM; hit rate 2% among 1,200; AID 2345, 2010;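 active = fluorescence ratio rise of at least 3 SD above the vehicle-control mean, seen in both replicates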
KCNQ2 W236L pot: potentiators of retigabine-insensitive KCNQ2 W236L, mechanism study for KCNQ2 potentiator project, cell-based, rat KCNQ2 W236L, CHO, automated patch clamp; shares compounds with KCNQ2 pot; automated patch clamp current; current increase over 3SD of negative controls (%), active compounds read high, % at 25 µM; hit rate 10% among 940;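 active = current increase at least 3 SD of the untreated controls above them in both duplicate recordings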
A number is an active result; . = inactive; / = not tested or not shown.

SMILES | KCNQ2 pot | KCNQ2 block | Kir21 conf inh | HEK293 Tl flux | others
CSc1cccc(NC(=O)N2CCN(C)CC2)c1 | . | . | / | /
Clc1ccc2c(c1)C(N1CCNCC1)Cc1ccccc1S2 (centres undefined) | . | -12 | 32% | .
C[C@@H]1C=C(C(=O)N2CCN(Cc3ccccc3)CC2)O[C@H](OCc2ccc(CO)cc2)C1 | / | . | / | /
C=C(C)CSc1nc2c(c(=O)[nH]c(=O)n2C)n1CCC(C)C | . | . | / | /
CN(CCc1cnn(C)c1)C(=O)C1CCC(=O)N(CC2CCCCC2)C1 (centres undefined) | / | . | / | /
Cc1cc(C)c(NC(=O)C2CSCCS2)c(C)c1 (centres undefined) | 6.5 | . | . | . | CHO-K1 ctr=23;KCNQ1 pot spec=15;KCNQ2 pot confirm=.;Kir2-1 sel=.;KCNQ2 W236L pot=.
CN(C(=O)CSc1ncnc2sc(-c3ccccc3)cc12)C1CCS(=O)(=O)C1 (centres undefined) | 20 | . | . | 448% | CHO-K1 ctr=0.0;KCNQ1 pot spec=.;KCNQ2 pot confirm=76;Kir2-1 sel=.;KCNQ2 W236L pot=.
Cc1ccc(S(=O)(=O)CC(O)COc2ccc(F)cc2Cl)c(C)c1 (centres undefined) | . | . | 52% | .
O=C(Nc1ccccc1Cl)c1ccc(S(=O)(=O)NCC2CCCO2)cc1 (centres undefined) | / | . | / | /
S=c1[nH]c2cc(Cl)ccc2s1 | 18.2 | . | . | 552.5% | CHO-K1 ctr=10.3;KCNQ1 pot spec=.;KCNQ2 pot confirm=54.0;Kir2-1 sel=2.3;KCNQ2 W236L pot=.
COc1ccc(S(=O)(=O)Nc2cc3c4c(oc3c3ccccc23)CCCC4=O)cc1 | / | . | / | /
CC(=O)c1cc(F)ccc1OCC(=O)N1CCCc2ccccc21 | / | . | 54% | .
Cc1onc(-c2ccccc2)c1CNC(=O)Nc1ccccc1 | / | . | / | /
O=C1NC(Cc2c[nH]c3ccccc23)C(=O)N1Cc1ccccc1 (centres undefined) | / | . | / | /
CN(C)S(=O)(=O)N1CCN(CC(=O)Nc2ccc(F)cc2)CC1 | / | . | / | /
Cc1ccc(NC(=O)COc2cccc(-n3cnnn3)c2)cc1[N+](=O)[O-] | / | . | / | /
C=C1c2ccccc2NC(=S)N1Cc1ccc2c(c1)OCO2 | / | . | / | /
COCc1cc(C)nc(SCc2ccc([N+](=O)[O-])cc2)c1C#N | / | . | / | /
Cc1ccc(C(CCNC(C)c2cccs2)c2ccco2)cc1 (centres undefined) | / | . | 35.5% | .
OCOCCCn1c(C2CCCN2c2nc(-c3ccc(F)cc3)cs2)nc2cc(Cl)c(N3CCCCC3)cc21 (centres undefined) | 6.9 | . | . | . | CHO-K1 ctr=58;KCNQ1 pot spec=.;KCNQ2 pot confirm=.;Kir2-1 sel=.
CCn1c(CNc2ccc(Cl)cc2)nnc1SCC(=O)OC1CCCCC1 | . | . | 71.0% | .
COc1ccccc1OCCNS(=O)(=O)c1ccc2oc3ccccc3c2c1 | / | . | / | /
CN(CC(=O)OCC(N)=O)S(=O)(=O)c1ccc(Cl)cc1 | / | . | / | /
COCCn1c(SC(C)C(=O)Nc2ccc(N3CCOCC3)cc2)nnc1-c1ccncc1 (centres undefined) | . | . | / | /
Cn1c(=O)n(CC(=O)NCC2CCCO2)c(=O)c2c3c(sc21)CCCC3 (centres undefined) | . | . | / | /
SMILES | KCNQ2 pot | KCNQ2 block | Kir21 conf inh | HEK293 Tl flux | others
COc1ccc(C(=O)C2CCCN(C(=O)c3noc4c3CCCC4)C2)c(C)c1 (centres undefined) | . | . | / | /
COc1cc(CNc2ccc3[nH]c(=O)[nH]c3c2)cc(Br)c1OCc1ccc(F)cc1 | . | . | / | /
COc1cccc(/C=N/n2c(COc3ccccc3)n[nH]c2=S)c1 | / | . | / | /
S=c1nc(-c2ccccc2)n(-c2ccccc2)[nH]1 | . | . | / | /
COc1cc(C)c(Cl)cc1S(=O)(=O)NCc1ccco1 | . | . | / | /
Fc1cccc2sc(Nc3nc4cc5c(cc4s3)OCCO5)nc12 | . | . | / | /
Cc1cc(Cl)ccc1C(=O)C1CCCN(C(=O)c2cncs2)C1 (centres undefined) | / | . | / | /
N#Cc1ccc(COC(=O)c2ccccn2)cc1 | . | . | / | /
O=C(CSc1nc2ccccc2s1)N1c2ccccc2Sc2ccc(Cl)cc21 | / | . | / | /
COc1ccc(N=C(NN)c2ccc3ccccc3n2)cc1 | / | . | / | /
CC1CCCN(S(=O)(=O)c2ccc(C(=O)Nc3nnc(-c4ccco4)o3)cc2)C1 (centres undefined) | . | . | / | /
Cc1ccc(/C=C/C(=O)c2ccccc(=O)c2O)cc1C | 6.1 | . | . | . | CHO-K1 ctr=.;KCNQ1 pot spec=.;KCNQ2 pot confirm=0.8;Kir2-1 sel=.;KCNQ2 W236L pot=.
COc1cccc(NC(=O)c2ccc3c(c2)CCN3S(C)(=O)=O)c1 | 17 | . | . | . | CHO-K1 ctr=2.5;KCNQ1 pot spec=.;KCNQ2 pot confirm=.;Kir2-1 sel=.
COc1cc(/C=C2\SC(=S)NC2=O)ccc1OS(=O)(=O)c1ccccc1 | 41 | . | . | . | CHO-K1 ctr=.;KCNQ1 pot spec=.;KCNQ2 pot confirm=91;Kir2-1 sel=.;KCNQ2 W236L pot=.
CS(=O)(=O)c1ccccc1C(=O)N(CCC1=CCCCC1)c1c(N)n(Cc2ccccc2)c(=O)[nH]c1=O | / | . | / | /
COc1ccc(-c2cn[nH]c2-c2ccc(O)cc2O)cc1 | / | . | / | /
Nc1nc(Nc2ccc(Cl)cc2)nc2ccccc12 | / | . | . | 173.5%
CN1/C(=C\C(=S)NC(=O)c2ccc([N+](=O)[O-])cc2)C(C)(C)c2ccccc21 | / | . | / | /
O=C(O)c1ccc(N=Nc2c(O)[nH]c3ccc(Br)cc23)cc1 | . | . | / | /
CC(=O)Nc1ccc(NC(=O)Cn2cnc(S(=O)(=O)N3CCOCC3)c2)cc1 | . | . | / | /
CCCn1c(SCC(=O)N2CCN(C(C)=O)CC2)nc2sc3c(c2c1=O)CCC3 | 6.1 | . | . | 290% | CHO-K1 ctr=15;KCNQ1 pot spec=.;KCNQ2 pot confirm=24;Kir2-1 sel=.;KCNQ2 W236L pot=.
CCOc1ccccc1NC(=O)NC1(C(=O)N2CCN3CCCC3C2)CCCCC1 (centres undefined) | 20.5 | . | . | . | CHO-K1 ctr=.;KCNQ1 pot spec=.;KCNQ2 pot confirm=.;Kir2-1 sel=.
Cc1ccc(-c2nn(-c3ccccc3)cc2/C=N/O)cc1 | 5.4 | . | . | . | CHO-K1 ctr=.;KCNQ1 pot spec=.;KCNQ2 pot confirm=15;Kir2-1 sel=.;KCNQ2 W236L pot=.
Cc1ccc(C(=O)O)cc1N=Cc1cc(Br)cc(Br)c1O | 10 | . | . | . | CHO-K1 ctr=.;KCNQ1 pot spec=.;KCNQ2 pot confirm=31;Kir2-1 sel=.;KCNQ2 W236L pot=.
Cc1c(C(=O)OCC(=O)N(C)c2ccccc2)oc2ccccc12 | / | . | / | /
